Only some compounds are listed: those with a hit (about 9.4% of all), similar ones and a draw of the others.
Rab9 promoter act: Rab9 promoter activation. Huh7 Rab9 promoter-luciferase reporter, luminescence, 24 h. Potency, µM (series often up to 9.22 µM), for the others: at the highest dose activation, negative = inhibition, hits mostly activators. actives 2.8% (n = 320,000); note: % of control where 0% means no effect; nearly all actives have a fitted effect of over 60% in size
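Stable Rab9-luc Huh7, 1500 cells/well, 2 h settle; cmpd in DMSO, 24 h, 37 °C/5% CO2; luciferase reagent 10 min RT; luminescence.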
SMN2 splice up: increases expression of the SMN2 splice variant. Potency, µM (top dose mostly 46.1 µM), inactives show at the top dose activity change, positive = activation, most hits filed as activators. actives 2.8% (n = 210,000). HEK293 SMN2-luciferase splicing reporter, luminescence, 30-36 h. AID 1458; note: % of control where 0% means no effect; nearly all actives have a fitted effect of over 55% in size
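HEK293 cells carry an SMN2 minigene-luciferase reporter in which exon 7 inclusion puts luciferase in frame. Cells were seeded at 2000 cells/well, attached for 10-12 hours, then exposed to compounds for 30-36 hours at 37C before ONE-Glo luminescence.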
ELG1 genotoxic: inducers of genotoxicity in HEK293T ELG1-luciferase cells; actives 1.3% (n = 330,000); Potency, µM (doses to about 46 µM), for the others: at the highest dose activity change, positive = activation, hits mostly activators; HEK293T ELG1-luciferase reporter, luminescence, 16 h; note: % of control where 0% means no effect; nearly all actives have a fitted effect of over 60% in size
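Screening used a luciferase reporter fused to human ELG1 in HEK293T cells. Luminescence was read on a CCD plate imager after 16 hr exposure and 30 min ONE-Glo incubation.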
FLuc counter: inhibits or activates purified firefly luciferase, miR-21 counter-screen. P08659. purified FLuc, Km substrates, luminescence inhibition. Potency, µM (doses to about 57.5 µM), for inactives: at the top dose activity change, negative = inhibition, actives largely listed as inhibitors. actives 6.9% (n = 360,000);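 note: plate controls were vehicle for no effect and reference inhibitor for full effect; nearly all actives have a fitted effect of over 55% in size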
Target sequence (P08659 whole entry, looked up): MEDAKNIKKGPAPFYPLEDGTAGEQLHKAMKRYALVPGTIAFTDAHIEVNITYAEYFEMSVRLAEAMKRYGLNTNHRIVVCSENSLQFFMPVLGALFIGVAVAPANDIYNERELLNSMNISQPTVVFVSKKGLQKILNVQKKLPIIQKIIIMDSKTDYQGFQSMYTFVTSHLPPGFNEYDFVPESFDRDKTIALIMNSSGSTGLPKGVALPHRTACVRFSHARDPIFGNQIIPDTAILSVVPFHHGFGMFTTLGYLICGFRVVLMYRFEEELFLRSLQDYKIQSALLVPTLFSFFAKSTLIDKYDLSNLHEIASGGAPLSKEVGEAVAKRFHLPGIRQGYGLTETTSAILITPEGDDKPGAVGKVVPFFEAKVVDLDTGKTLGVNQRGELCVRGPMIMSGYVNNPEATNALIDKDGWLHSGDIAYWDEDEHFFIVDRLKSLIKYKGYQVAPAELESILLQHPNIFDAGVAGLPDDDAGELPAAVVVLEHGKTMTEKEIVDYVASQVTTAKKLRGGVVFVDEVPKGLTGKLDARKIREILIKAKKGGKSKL
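Purified P. pyralis luciferase (10nM final) with 10uM D-luciferin and 10uM ATP (Km levels) in 50mM Tris acetate pH 7.5, 10mM Mg acetate, 0.01% Tween-20, 0.05% BSA; qHTS 6-point titration, ~60 µM downward; luminescence read.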
ELG1 DNA repair: ELG1-dependent DNA repair inhibition; Potency, µM (top dose mostly 46.1 µM), for the others: at the top dose activity change, negative = inhibition, most hits filed as inhibitors; actives 2.3% (n = 330,000); AID 504467; HEK293T ELG1-luciferase reporter, luminescence, 16 h; DNA damage induced by 5-fluorouridine; note: % is set by controls: 0 for no effect and ±100 for the full control effect; nearly all actives have a fitted effect of over 55% in size
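Luminescence from the luciferase reporter, measured 30 min after ONE-Glo reagent at room temperature, was the read-out. Beforehand, 2,000 cells per well were exposed for 16 hr at 37 °C to 5-fluorouridine together with compound or vehicle.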
NPC1 promoter act: activates the NPC1 promoter | Huh7 NPC1 promoter luciferase reporter, 24 h | Potency, µM (doses to about 9.22 µM), inactives show at the highest dose activation, hits mostly activators | actives 2.4% (n = 320,000) | AID 485313; note: % of control where 0% means no effect; nearly all actives have a fitted effect of over 60% in size
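Huh7 cells stably carrying NPC1 promoter–luciferase, plated in Opti-MEM with 10% FBS for 2 h, were exposed to compound in DMSO for 24 h at 37 °C; luciferase reagent was added for 10 min and luminescence read.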
Active calls of the source: *; [ ] = another dose, or the depositor's remark. Calls come from the whole dose curve; as a rule, active = well fitted curve in the direction sought with a large enough effect; inconclusive = small, poorly fitted or top-dose-only effect, or another doubt; inactive = no such curve, though single readings can be large; an effect the other way counts as inactive or inconclusive. Potency is the fitted concentration of half-maximal effect.

Results for COc1ccc(OC)c(NC(=O)C2Cc3ccccc3CN2S(=O)(=O)c2ccc(F)cc2)c1 (stereo not drawn) ?
SMN2 splice up: -7.5%; FLuc counter: 1.1%

How did CCC(=O)N1N=C(c2ccc(Cl)cc2)CC1c1ccco1 (stereo not drawn) do in these assays?
Rab9 promoter act: -2.2%; ELG1 genotoxic: 2.2%; FLuc counter: -23.1%; ELG1 DNA repair: 1.3%; NPC1 promoter act: -4.7%

Results for Cc1sc(-c2cc3c([nH]c2=O)CC(c2ccccc2)CC3=O)nc1-c1ccc(Cl)cc1 (stereo not drawn) ?
SMN2 splice up: -10.3%; FLuc counter: 1.5%

Results for O=C(O)c1cc(NC(=O)c2ccc(Br)cc2)cc(NC(=O)c2ccc(Br)cc2)c1 ?
Rab9 promoter act: 14.3%; ELG1 genotoxic: -4.8%; FLuc counter: 21.3µM*; ELG1 DNA repair: -0.4%; NPC1 promoter act: -6.3%

Results for CCOC(=O)c1c(C)nc2c(c1C)/C(=N/O)CC(C)(C)C2 ?
Rab9 promoter act: -4.1%; SMN2 splice up: -24.0%; ELG1 genotoxic: -7.3%; FLuc counter: -2.7%; ELG1 DNA repair: 18.4µM*; NPC1 promoter act: 1.3%

Results for N/C(=N\OC(=O)Oc1ccccc1)c1cccc([N+](=O)[O-])c1 ?
Rab9 promoter act: -2.8%; SMN2 splice up: 13.1%; ELG1 genotoxic: 1.4%; FLuc counter: 0.5%; ELG1 DNA repair: 14.3%; NPC1 promoter act: -2.6%

How did COc1ccc(-c2cc(C(=O)Nc3c(C)nn(Cc4ccccc4Cl)c3C)no2)cc1OC do in these assays?
Rab9 promoter act: -3.8%; SMN2 splice up: -10.4%; ELG1 genotoxic: 3.2%; FLuc counter: 0.1%; ELG1 DNA repair: 23.1µM*; NPC1 promoter act: -3.4%

How did CCOc1ccccc1OCCCOc1ccc(C)cc1Br do in these assays?
Rab9 promoter act: 19.3%; SMN2 splice up: 2.0%; ELG1 genotoxic: 10.8%; FLuc counter: 10.7µM*; ELG1 DNA repair: inconclusive; NPC1 promoter act: 4.5%

What do the screens show for `O=C(C1CCCO1)N1CCN(c2c3c(nc4cc(-c5ccc(F)cc5)nn24)CCC3)CC1` (stereo not drawn)?
Rab9 promoter act: 2.0%; SMN2 splice up: -1.8%; ELG1 genotoxic: -0.2%; FLuc counter: 4.78µM*; ELG1 DNA repair: inconclusive; NPC1 promoter act: 0.6%

Results for Cc1ccc(Cc2cn3cc(-c4ccccc4)nc3s2)cc1 ?
SMN2 splice up: 2.82µM*; FLuc counter: 0.151µM*

How did CC(=O)Nc1ccc(NC(=O)C2CCN(S(=O)(=O)c3ccc4c(c3)CCCC(=O)N4)CC2)cc1 do in these assays?
FLuc counter: -0.7%

How did O=C1C2C3c4ccccc4C(c4ccccc43)C2c2nc3ccccc3n21 (stereo not drawn) do in these assays?
Rab9 promoter act: -0.5%; SMN2 splice up: -26.2%; ELG1 genotoxic: -2.8%; FLuc counter: 2.0%; ELG1 DNA repair: 16.4µM*; NPC1 promoter act: -2.3%

Results for COC(=O)C1(C(=O)OC)C[C@H]2CON=C2[C@H]1c1ccccc1 ?
SMN2 splice up: 1.3%

Results for COc1cccc(C(=O)N2CCc3cc(OC)c(OC)cc3C2COc2ccc3c(C)cc(=O)oc3c2)c1 (stereo not drawn) ?
SMN2 splice up: 7.1%; FLuc counter: 1.3%

What do the screens show for `O=C(C1CCN(S(=O)(=O)Cc2ccccc2)CC1)N1CCN(c2ccccc2F)CC1`?
FLuc counter: -1.3%

What do the screens show for `Cc1ccc(-c2cn3c(n2)sc2cc(C(=O)N4CCCCC4)ccc23)cc1`?
FLuc counter: -10.3%

What do the screens show for `COc1cccc(NC(=O)COC(=O)c2ccc3c(c2)OCO3)c1`?
Rab9 promoter act: 0.2%; ELG1 genotoxic: 1.4%; FLuc counter: -13.9%; ELG1 DNA repair: 3.9%; NPC1 promoter act: -1.2%

Results for Cc1ccc(OCCN2C(=O)c3ccccc3C2=O)cc1 ?
Rab9 promoter act: 21.7%; SMN2 splice up: 14.1%; ELG1 genotoxic: inconclusive; FLuc counter: inconclusive; ELG1 DNA repair: inconclusive; NPC1 promoter act: 12.3%

Results for COc1ccc(C(=O)OCc2c(-c3ccccc3)ncc3ccccc23)cc1 ?
ELG1 genotoxic: -0.1%; ELG1 DNA repair: inconclusive

Results for COc1ccc(-c2ccc(NC(=O)c3ccc(Br)o3)cc2)nn1 ?
Rab9 promoter act: 1.12µM*; ELG1 genotoxic: 2.06µM*; FLuc counter: inconclusive; ELG1 DNA repair: inconclusive; NPC1 promoter act: 2µM*

Results for O=C(Nc1ccc2c(c1)OCCO2)C(=O)c1c[nH]c2ccccc12 ?
Rab9 promoter act: 0.1µM*; ELG1 genotoxic: inconclusive; FLuc counter: 0.19µM*; ELG1 DNA repair: inconclusive; NPC1 promoter act: inconclusive

What do the screens show for `O=c1c(=NNc2ccccc2Cl)c(=O)c2ccccc12`?
Rab9 promoter act: inconclusive; SMN2 splice up: -14.7%; ELG1 genotoxic: inconclusive; FLuc counter: 0.0757µM*; ELG1 DNA repair: inconclusive; NPC1 promoter act: 3.16µM*

Results for COc1ccc(/C(N)=N/OC(=O)c2cccc([N+](=O)[O-])c2C)cc1OC ?
Rab9 promoter act: 18.3%; SMN2 splice up: -3.8%; ELG1 genotoxic: 13.9%; FLuc counter: inconclusive; ELG1 DNA repair: inconclusive; NPC1 promoter act: 2.5%

What do the screens show for `O=C(O)c1ccc(N/N=C/c2ccc(OC(=O)c3ccccc3Cl)cc2)cc1`?
Rab9 promoter act: inconclusive; SMN2 splice up: -28.4%; ELG1 genotoxic: inconclusive; FLuc counter: 1.9µM*; ELG1 DNA repair: inconclusive; NPC1 promoter act: inconclusive

Results for CCOc1ccc(C2C(=O)N(C3CCCCCC3)CC(=O)N2CCc2ccc(Cl)cc2)cc1OC (stereo not drawn) ?
FLuc counter: -3.8%

How did C[C@@H]1CN([C@@H](C)CO)C(=O)c2cc(NC(=O)Nc3ccc4c(c3)OCO4)ccc2O[C@H]1CN(C)S(=O)(=O)c1ccc(F)cc1 do in these assays?
ELG1 genotoxic: -7.0%; ELG1 DNA repair: 25.9µM*

Results for CCOc1ccc(S(=O)(=O)Nc2ccc3c(c2)N(C(C)=O)CCC3)cc1 ?
FLuc counter: -4.0%

How did Cc1nn(C)c2c1c(C(F)(F)F)cc(=O)n2Cc1cccc(Br)c1 do in these assays?
FLuc counter: 0.4%

Results for O=C(O)COc1ccc(-c2nccc(-c3ccccn3)n2)cc1 ?
Rab9 promoter act: -2.2%; SMN2 splice up: -17.8%; ELG1 genotoxic: -3.1%; FLuc counter: 3.38µM*; ELG1 DNA repair: inconclusive; NPC1 promoter act: -0.4%

Screening results from PubChem.
